{"source": "PubChem BioAssay AID2315", "about": "(National Center for Advancing Translational Sciences (NCATS), 2010)", "note": "The whole screen tested about 290,000 compounds, of which about 27,000 (9.3%) were called active. This is one part of a sample in which actives are shown more often than they occur. Values without a mark were called inactive. No stated cut-off is given here; in the data, active means inhibition mostly above about 28% (no sharp cut-off); inactive means mostly below about 43%."}
{"test": "A qHTS for Small Molecule Inhibitors of Shiga Toxin; further: 0% is about no effect", "conditions": "Vero cells, Shiga toxin protein synthesis inhibition reporter; at 38.7 µM, stronger effect = higher value"}
{"smiles": "COc1ccc(S(=O)(=O)N2CCC(C(=O)N3CCCC3)CC2)cc1C", "inhibition": "-7.97%"}
{"smiles": "COc1cccc(CSc2nc3nc(C)cc(C)n3n2)c1", "inhibition": "-3.55%"}
{"smiles": "CC(=O)NCCc1nc2cc(NC(=O)c3ccccc3)ccc2n1C", "inhibition": "38.3%"}
{"smiles": "O=C(Nc1cccc(F)c1)c1coc(=O)c(Br)c1", "inhibition": "-10.4%"}
{"smiles": "Cc1ccc2nc(N3C(=O)C(O)=C(C(=O)c4ccco4)C3c3cccc(O)c3)sc2c1", "note": "(configuration not stated)", "inhibition": "71.4% (active)"}
{"smiles": "CC(C)(C)C(=O)OCc1nc(-c2ccc(O)c(O)c2)cs1", "inhibition": "27.1%"}
{"smiles": "COc1cccc(/C=C/C(=O)Nc2ccc3c(c2)OCCO3)c1", "inhibition": "70.9% (active)"}
{"smiles": "COc1ccccc1NC(=O)C1CCCN(c2cc(C)nc3ncnn23)C1", "note": "(configuration not stated)", "inhibition": "2.25%"}
{"smiles": "COc1ccc(C(=O)NC2CCN(C(=O)Nc3ccc(F)cc3)CC2)cc1", "inhibition": "-7.18%"}
{"smiles": "CN(C(=O)CCNC(=O)Cn1ccc2ccccc2c1=O)c1ccc(Br)cc1", "inhibition": "-19.7%"}
{"smiles": "O=C(CSc1nc2ccccc2c(=O)[nH]1)Nc1nc(-c2ccc(Br)cc2)cs1", "inhibition": "-26.5%"}
{"smiles": "CCCCn1c(N)c(N(CC)C(=O)c2ccccc2C(F)(F)F)c(=O)[nH]c1=O", "inhibition": "3.43%"}
{"smiles": "CCCn1nc(NC(=O)C(C)C)c2cc3cc(OC)ccc3nc21", "inhibition": "40.5%"}
{"smiles": "CNC(=S)N/N=C1\\C2CN3CCN(C2)CC1(c1ccccc1)C3", "inhibition": "14%"}
{"smiles": "CC(C)(C)c1ccc(C(=O)NNC(=O)Cc2ccccc2)cc1", "inhibition": "76.6% (active)"}
{"smiles": "CC(C)C(=O)Nc1c(C(=O)c2ccc(F)cc2)oc2ccccc12", "inhibition": "-3.91%"}
{"smiles": "CC(=O)Nc1ccc(NS(=O)(=O)c2ccc3c(c2)NC(=O)CC(=O)N3)cc1", "inhibition": "-11.9%"}
{"smiles": "O=C(OCc1ccc(-c2ccccc2)cc1)c1cccc(O)c1", "inhibition": "80.8% (active)"}
{"smiles": "CCS(=O)(=O)c1ccc2oc(SCC(=O)N3c4ccccc4CC3C)nc2c1", "note": "(configuration not stated)", "inhibition": "-14.6%"}
{"smiles": "N#Cc1ccc(S(=O)(=O)NCC(=O)OCC(=O)NCCc2ccccc2)cc1", "inhibition": "-5.8%"}
{"smiles": "CCc1cccc(CC)c1NC(=S)NCc1ccc2[nH]c(C)cc2c1", "inhibition": "-9.97%"}
{"smiles": "O=S(=O)(c1ccc(Br)cc1)N1CCC(c2nc3ccccc3[nH]2)CC1", "inhibition": "20.1%"}
{"smiles": "COc1ccccc1N1CCN(C(=O)c2ccc(NC3=NC4CS(=O)(=O)CC4S3)cc2)CC1", "note": "(configuration not stated)", "inhibition": "-1.81%"}
{"smiles": "CC(C)(O)C#Cc1ccc(CN2CCC(CO)(CCc3ccccc3)CC2)cc1", "inhibition": "-5.12%"}
{"smiles": "Cc1nc(N2CCOCC2)nc2c1CCCC2", "inhibition": "35.4%"}
{"smiles": "CC(C)(C)c1ccc(Cn2nnc3c(=O)[nH]c(C4CCCN(C(=O)c5ccco5)C4)nc32)cc1", "note": "(configuration not stated)", "inhibition": "2.02%"}
{"smiles": "Cc1ccnc(NC(=O)CCC(=O)N(CC(=O)NCc2ccccc2)Cc2ccco2)c1", "inhibition": "-4.34%"}
{"smiles": "Cc1ccc(-c2csc(NC(=O)c3cnccn3)n2)cc1C", "inhibition": "8.33%"}
{"smiles": "CCc1cccc(C)c1NS(=O)(=O)c1c(C)nc2sccn2c1=O", "inhibition": "-3.6%"}
{"smiles": "Cc1ccccc1C1=NC(C(F)(F)F)(C(F)(F)F)c2c(n(-c3ccc(F)cc3)c(=O)[nH]c2=O)N1", "inhibition": "2.62%"}
{"smiles": "COC(=O)c1ccc(CNC(=O)C2CCC(=O)N(Cc3cccc(F)c3)C2)cc1", "note": "(configuration not stated)", "inhibition": "-2.68%"}
{"smiles": "N#CC(=C1CCCC1)c1nc(-c2ccc(Cl)cc2)cs1", "inhibition": "50.4% (active)"}
{"smiles": "Cc1ccc(OCC(=O)Nc2ccc(N3CCN(C(=O)c4ccco4)CC3)cc2)c(C)c1", "inhibition": "-6.09%"}
{"smiles": "Cc1ccccc1-n1cc(CNC(=O)C2CCC(=O)N(C3CC3)C2)cn1", "note": "(configuration not stated)", "inhibition": "21.3%"}
{"smiles": "CC(C)OCCCNC(=S)N1CCC(C(=O)c2ccc3c(c2)OCCO3)CC1", "inhibition": "-16.4%"}
{"smiles": "COc1ccccc1N1CCN(S(=O)(=O)c2ccc3c(c2)NC(=O)CS3)CC1", "inhibition": "16.6%"}
{"smiles": "O=C(Cc1coc2ccc3ccccc3c12)NCc1cccs1", "inhibition": "1.44%"}
{"smiles": "COC(=O)/C=C\\C(=O)Nc1cccc([N+](=O)[O-])c1", "inhibition": "26.5%"}
{"smiles": "CC(C)(C)NC(=O)NC(=O)COC(=O)CCC1CCCCC1", "inhibition": "-9.95%"}
{"smiles": "C[C@H](NC(=O)C1CC(=O)N(c2ccc3c(c2)OCCO3)C1)C(=O)N1CCC(C(=O)O)CC1", "note": "(some centres not stated)", "inhibition": "-10.9%"}
{"smiles": "OC(c1ccc(Cl)cc1)C(CN1CCOCC1)c1ccccc1", "note": "(configuration not stated)", "inhibition": "2.21%"}
{"smiles": "Cc1ccc2c(c1)N(C(=O)CCC(=O)N1CCc3ccccc3C1)CCO2", "inhibition": "2.26%"}
{"smiles": "CN(c1ccc(OCC(=O)O)cc1)S(=O)(=O)c1ccc2ccccc2c1", "inhibition": "-4.36%"}
{"smiles": "O=C(N/N=C/c1ccc([N+](=O)[O-])cc1)C(=O)N1CCCC1", "inhibition": "19%"}
{"smiles": "CCOC(=O)c1c(-c2ccc(-c3ccccc3)cc2)csc1NC(=O)CCC(=O)O", "inhibition": "-3.4%"}
{"smiles": "Cc1cc(-n2nc(C)cc2C)n2ncc(-c3ccccc3)c2n1", "inhibition": "63.4% (active)"}
{"smiles": "Cc1cc(C(=O)NC2CCN(Cc3ccccc3)CC2)n[nH]1", "inhibition": "-10.2%"}
{"smiles": "CCC(=O)Nc1ccc2nn(-c3ccc(F)cc3)nc2c1", "inhibition": "74.1% (active)"}
{"smiles": "O=c1c2c(nc3cc(-c4cccc(Cl)c4)[nH]n13)CCCC2", "inhibition": "59.1% (active)"}
{"smiles": "Cc1ccc(S(=O)(=O)N[C@@H](Cc2ccccc2)C(=O)N2CCC(C(=O)N[C@H](C(=O)O)C(C)O)CC2)cc1", "note": "(some centres not stated)", "inhibition": "-8.35%"}
{"smiles": "Cc1ccc(SCCC(=O)NCc2ccccn2)cc1", "inhibition": "-6.02%"}
{"smiles": "COc1ccccc1Nc1cc(C(=O)NCCCN(C)C2CCCCC2)c2ccccc2n1", "inhibition": "-10.8%"}
{"smiles": "CC(=O)N(C)c1ccc(NC(=O)Nc2cccc3ccccc23)cc1", "inhibition": "77.5% (active)"}
{"smiles": "Oc1[nH]c2ccc(Br)cc2c1N=Nc1nn[nH]n1", "inhibition": "2.43%"}
{"smiles": "COc1ccc(CN2CCN(C(=O)CCC(=O)Nc3nnc(C(C)C)s3)CC2)cc1F", "inhibition": "-3.9%"}
{"smiles": "Nc1scc(-c2ccncc2)c1Cl", "inhibition": "64.7% (active)"}
{"smiles": "CCOc1ccc(/C=N/Nc2nncc(-c3ccccc3)n2)cc1OC", "inhibition": "8.48%"}
{"smiles": "COc1ccc(-n2ncc3c2CC(C)(C)CC3NC(=O)CCc2c(C)noc2C)cc1", "note": "(configuration not stated)", "inhibition": "27.2%"}
{"smiles": "O=C1CCCC(O)=C1N=Nc1ccc(S(=O)(=O)N2CCOCC2)cc1", "inhibition": "22.3%"}
{"smiles": "CCCCn1c(N)c(N(CCOC)C(=O)c2oc3ccc(OC)cc3c2C)c(=O)[nH]c1=O", "inhibition": "-5%"}
{"smiles": "COc1ccc(-c2noc(-c3cccc(OC)c3OC)n2)cc1OC", "inhibition": "64.7% (active)"}
{"smiles": "CCCn1nnc(NC(=O)COc2ccc(CC)cc2)n1", "inhibition": "3.59%"}
